Source: PubChem BioAssay (National Center for Advancing Translational Sciences (NCATS))
LmPK inh: qHTS Assay for Inhibitors of Leishmania Mexicana Pyruvate Kinase (LmPK); purified LmPK, Kinase-Glo ATP luminescence, 1 h; AID 1721, 2009; Potency, µM (doses to about 57.5 µM), for inactives: top-dose activity change, negative = inhibition, actives largely listed as inhibitors; hit rate 0.37% among 290,000; Q27686
Target sequence (Q27686 whole entry, looked up): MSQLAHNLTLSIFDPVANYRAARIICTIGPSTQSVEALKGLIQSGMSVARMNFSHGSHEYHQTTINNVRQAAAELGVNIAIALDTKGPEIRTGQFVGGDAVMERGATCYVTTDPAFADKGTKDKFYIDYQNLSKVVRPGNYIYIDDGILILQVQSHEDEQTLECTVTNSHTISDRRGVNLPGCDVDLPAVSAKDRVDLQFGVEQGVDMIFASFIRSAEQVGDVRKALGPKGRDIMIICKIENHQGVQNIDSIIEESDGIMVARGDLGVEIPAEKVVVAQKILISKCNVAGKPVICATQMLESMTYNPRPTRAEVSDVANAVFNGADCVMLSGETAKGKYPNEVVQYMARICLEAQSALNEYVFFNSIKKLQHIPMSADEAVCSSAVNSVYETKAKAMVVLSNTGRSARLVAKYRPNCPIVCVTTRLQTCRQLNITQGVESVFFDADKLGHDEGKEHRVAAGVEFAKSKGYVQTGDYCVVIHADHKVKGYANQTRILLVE
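In 50 mM imidazole pH 7.2 with 7 mM MgCl2, LmPK (0.1 nM) turned over PEP (0.5 mM) and ADP (0.1 mM) for 1 h at room temperature. Luciferase read-out of ATP.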
AMA1-RON2 inh: qHTS for Inhibitors of AMA1-RON; Towards Development of Antimalarial Drug Lead: Primary Screen; AlphaScreen AMA1-biotinylated RON2 peptide binding; Potency, µM (series often up to 58.2 µM), without a hit: top-dose activity change, negative = inhibition, usual class: inhibitors; AID 720542, 2013; Plasmodium falciparum AMA1 (3D7) - RON2 peptide interaction; hit rate 0.2% among 360,000;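 further: 0% = vehicle wells and -100% = peptide control; nearly all actives have a fitted effect of over 45% in size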
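AMA1 (3D7) with his tag at 25 nM final met compounds first, then biotinylated RON2 peptide at 25 nM; detection used donor plus acceptor beads, 10 µg/mL apiece, read by AlphaScreen after 30 min at room temperature.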
Tb PYK inh: qHTS of Trypanosoma Brucei Inhibitors | Potency, µM (series often up to 76.8 µM), without a hit: top-dose activity, negative = inhibition, usual class: inhibitors | TbPYK enzyme, Kinase-Glo Plus ATP luminescence, 45 min | hit rate 0.12% among 410,000 | pyruvate kinase (Trypanosoma brucei), Q57TT1; further: nearly all actives have a fitted effect of over 50% in size
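Luminescent Kinase-Glo Plus end-point after 45 min room-temperature reaction of T. brucei pyruvate kinase started with 130 uM ADP (final). Buffer TEA 50 mM pH 7.2 with KCl, MgCl2, BSA, Tween-20; titration-based qHTS with fitted concentration-effect curves.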
Sm TGR inh: qHTS Assay for the Inhibitors of Schistosoma Mansoni Peroxiredoxins. Schistosoma mansoni thioredoxin glutathione reductase (TGR), Q962Y6. purified TGR, DTNB reduction, TNB absorbance 405 nm. Potency, µM (titrated, usually from 114 µM), inactives show at the top dose activity change, negative = inhibition, actives largely listed as inhibitors. hit rate 3% among 360,000; further: nearly all actives have a fitted effect of over 60% in size
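Kinetic colorimetric format: TGR-catalysed, NADPH-driven DTNB reduction monitored via TNB absorbance. Enzyme dispensed at 20 nM; compound exposure 15 min at room temperature before reaction start.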
RE007 growth inh: qHTS Assay for Inhibitors of the HIV-1 protein Vpr. S. pombe RE007 Vpr strain, BacTiter-Glo ATP luminescence, 24 h. Potency, µM (top dose mostly 92.2 µM), for inactives: top-dose activity change, negative = less growth, hits mostly inhibitors. hit rate 0.21% among 360,000. AID 651644, 2012; active means well fitted falling curve with a large enough effect; inconclusive means small, poorly fitted or top-dose-only effect; inactive means no such curve, though single readings can be large or run the other way; further: nearly all actives have a fitted effect of over 50% in size
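Fission yeast strain RE007, carrying one chromosomally integrated HIV-1 vpr copy, was seeded at OD 0.01 in PMG+AL medium with 23 nL pinned compound. After 24 h at 30 °C and 99% humidity, viability was read by BacTiter-Glo luminescence.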
Active calls of the source: *; u = inconclusive; x = not tested or not shown; [ ] = remark or other dose. Only some compounds are listed: those with a hit (about 3.2% of all), similar ones and a draw of the others. Unless noted, the call rests on the fitted dose curve; in most records, active means well fitted curve in the direction sought with a large enough effect; inconclusive means small, poorly fitted or top-dose-only effect, or another doubt; inactive means no such curve, though single readings can be large; an effect the other way counts as inactive or inconclusive. Unless noted, on the % scale 0 is the no-effect control and ±100 the full control effect; potency means the concentration at half of the fitted maximal effect.

SMILES	LmPK inh	AMA1-RON2 inh	Tb PYK inh	Sm TGR inh	RE007 growth inh
COc1cc([C@@H]2c3cc4c(cc3[C@@H](O[C@@H]3O[C@H]5CO[C@H](C)O[C@H]5[C@H](O)[C@@H]3O)[C@H]3COC(=O)[C@H]23)OCO4)cc(OC)c1OP(=O)(O)O	x	x	5.6%	x	x
CSc1ncc2c(n1)-c1ccccc1N(Cc1ccccc1)S2(=O)=O	x	x	-8.6%	0.7%	x
CCN(CC)c1ccc(/C=C2\CCC(/C=C(\C#N)C(=O)Nc3ccccc3F)=C2N2CCOCC2)cc1	11.2µM*	-3.5%	-18.5%	-11.5%	-4.1%
CC(=O)c1cccc(OCc2cc(C(=O)N3C[C@H]4CC[C@H]3C4)no2)c1	3.9%	25.8%	6.3%	7.1%	4.8%
O=C(Nc1ccc2oc(=O)ccc2c1)c1ccc(-c2ccccc2[N+](=O)[O-])o1	0.0%	8.9%	-13.0%	u	6.4%
Cc1cc2c(cc1S(=O)(=O)N(CCN(C)C)Cc1ccccc1)OCC(=O)N2	x	x	6.5%[15.4 µM]	1.5%	x
Cc1ccc(S(=O)(=O)N2CCC(C(=O)N[C@@H](Cc3ccccc3)C(=O)O)CC2)cc1	3.1%	-6.9%	3.2%	79.4µM*	-11.7%
CCOc1cccc2sc(N3CCN(C(=O)c4ccc5c(c4)CCCC5)CC3)nc12	x	x	-3.1%	10.6%	x
CC(=O)Nc1ccc(NC(=O)CCc2nc3cccnc3n2Cc2cccs2)cc1	x	x	-1.8%	-16.7%	x
Cc1sc(NC(=O)/C=C/c2ccco2)c(C(=O)O)c1C	-11.9%	19.3%	2.9%	39.8µM*	-29.6%
c1ccc(CCn2nnnc2CN2CCc3ccccc32)cc1	0.0%	-27.9%	4.7%	12.6µM*	6.5%
CS(=O)(=O)Nc1cccc(C2=NN(C(=O)c3ccccc3)C(c3cccs3)C2)c1 (stereo not drawn)	0.0%	-11.4%	11.7%	9.3%	1.9%
Cc1ccc2nsnc2c1NC(=S)NC(=O)c1ccco1	-0.2%	21.9%	-3.9%	44.7µM*	-19.8%
CC[C@H]1CN(C)C[C@@]2(C(=O)OC)Cc3c([nH]c4ccccc34)C(=O)C[C@@H]12	x	-0.9%	3.8%	x	12.9%
COc1cccc(NC(=O)CN(C)CC(=O)c2c(C)[nH]c3ccccc23)c1	x	2.9%	-6.9%	17.8µM*	7.5%
Cc1noc2nc(C(=O)O)nc(N3CCCCC3)c12	x	x	-1.5%	-1.9%	x
CN(C)c1ccc(-c2ccnc3c2CC(C)(C(=O)NCC2CC2)O3)cc1 (stereo not drawn)	x	u	-4.5%	x	8.5%
CCCCNC(=S)Nc1cc(S(=O)(=O)N2CCCCC2)ccc1C	6.8%	0.6%	-5.6%	2µM*	-2.3%
Cc1cc(C=c2sc3nc4ccccc4n3c2=O)c(C)n1-c1ccccc1	x	x	0.0%	x	x
Cc1cc(F)ccc1S(=O)(=O)NCC(c1ccco1)S(=O)(=O)c1cccs1 (stereo not drawn)	x	x	-1.2%	0.1µM*	x
O=c1cc(CO)oc(C(Nc2ccccn2)c2ccc(C(F)(F)F)cc2)c1O (stereo not drawn)	-0.7%	41.5%	-20.2%	39.8µM*	-6.0%
C/C(=N\NC(=O)c1ccc2c(c1)OCCO2)c1ccccc1	11.2µM*	6.3%	u	12.7%	7.1%
CCOC(=O)c1c(-c2ccccc2)csc1NC(=O)c1nc(SCC)ncc1Cl	x	x	-5.5%	-0.8%	x
CCc1ccc(CNc2ccc3c(c2)ncn3C(C)(C)C)cc1	-6.6%	-24.1%	-12.0%	-0.9%	0.9%
O=C(c1cc(-c2ccco2)nc2ccccc12)N1CCN(Cc2ccccc2)CC1	x	-5.4%	1.4%	14.1µM*	-3.6%
CCOc1ccc(CCNC(=O)c2ccc3c(c2)c(C)c(C)n3C)cc1	x	x	-3.0%[15.4 µM]	-8.7%	x
COC1=C/C(=C/c2c(N)n3c(nc2=O)sc2cc(S(C)(=O)=O)ccc23)C=CC1=O	0.2%	6.4%	1.8%	-5.4%	-10.2%
CC(C)(C)c1cc(NCCCn2ccnc2)n2ncc(-c3ccc(Cl)cc3)c2n1	1.2%	51.6%	-2.9%	-5.2%	22.4µM*
CC(C)(C)OC(=O)CN(Cc1ccc(Cl)cc1)Cc1ccc([N+](=O)[O-])s1	x	x	1.2%	x	x
COc1cc([N+](=O)[O-])c2ncsc2c1	-1.6%	-11.8%	8.4%	1.4%	-0.3%
